From PubChem
TLR9-MyD88 inh: blocks human TLR9 binding to MyD88 | inhibition, % at 4.98 µM | AID 504734 | CHO BLA complementation TLR9-MyD88, CCF4 FRET ratio | 0.21% of 340,000 active | Q9NR96+Q99836;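 active means inhibition above the mean over all tested compounds plus 3 SD, cut at about 21% in these data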
Beta2AR agonist: agonists of human beta-2 adrenergic receptor inducing internalization; P07550; AID 504454; 0.43% of 340,000 active; response, % (test concentration not listed); Am2.2-beta2AR cells, FAP receptor internalization, flow cytometry;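 active means response above a set limit, near 3 SD of response in nonfluorescent compounds, cut at about 42% in these data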
A1 inh: inhibitors of the anti-apoptotic protein A1, read as caspase activation; 0.066% of 330,000 active; AID 2462; MEF A1-2A-BIM cells, Caspase-Glo 3/7 luminescence, 3 h; percent of clofoctol response, vehicle zero; caspase activation, % (concentration not given with the values);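 active means over half of replicate activation scores above 10%, or exactly half above 10 with the replicate mean above 10; inconclusive means replicate mean below 10 yet half the replicates above 10; inactive means over half of replicates below 10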
TLR4-MyD88 BLA: TLR4-MyD88 interaction inhibition in cells; AID 861; inhibition, % at 8.4 µM; HeLa CL3-4 TLR4/MyD88 BLA complementation, FRET ratio; 0.18% of 200,000 active; O00206+Q99836; in the data active means inhibition above about 25%
NTR1 agonist: activates human neurotensin receptor 1; NTR1-U2OS beta-arrestin-GFP spot imaging, agonist mode; activation, % at 20 µM; 0.17% of 330,000 active;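 active means activation at or above 40% of the spot to cytoplasm intensity ratio, with at least 20 cells analyzed; inconclusive means wells under 20 cells, flagged as cytotoxic or low count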
Target sequence (P30989 whole entry, looked up): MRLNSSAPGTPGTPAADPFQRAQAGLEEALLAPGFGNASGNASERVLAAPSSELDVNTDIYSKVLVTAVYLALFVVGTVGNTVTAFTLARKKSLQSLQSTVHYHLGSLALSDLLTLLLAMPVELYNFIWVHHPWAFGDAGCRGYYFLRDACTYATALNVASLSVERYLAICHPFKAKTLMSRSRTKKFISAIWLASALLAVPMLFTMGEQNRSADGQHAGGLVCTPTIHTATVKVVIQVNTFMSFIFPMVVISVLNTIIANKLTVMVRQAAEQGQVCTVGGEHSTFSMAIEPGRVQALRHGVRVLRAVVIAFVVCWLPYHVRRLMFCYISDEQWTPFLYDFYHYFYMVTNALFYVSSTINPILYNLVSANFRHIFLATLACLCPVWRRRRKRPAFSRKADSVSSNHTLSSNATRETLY
NOD2-RIPK2 inh: inhibitors of human NOD2-RIPK2 interaction; O43353; CHO BLA complementation NOD2-RIPK2, CCF4 ratio; 0.38% of 360,000 active; inhibition, % at 4.98 µM; in the data active means inhibition above about 21%
NOD2-RIPK2 conf: NOD2-RIPK2 interaction inhibition confirmed; shares compounds with NOD2-RIPK2 inh; CHO cells, NOD2-RIPK2 BLA complementation, CCF4 FRET; inhibition, % at 4.98 µM; 70% of 1,200 active; AID 624370;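 active means mean inhibition across replicates above a set limit taken from the earlier primary screen, cut at about 21% in these data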
BLA counter: NOD2-RIPK2 counterscreen BLA reporter activity; shares compounds with NOD2-RIPK2 inh; CHO BLA reporter, CCF4 FRET ratio; inhibition, % at 4.98 µM; 57% of 1,200 active;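 active means mean inhibition above the low-control mean inhibition plus three low-control SD, cut at about 11% in these data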
A number is an active result; i = inactive; ? = inconclusive; nt = no result given. Compounds with a hit are over-represented: about 0.97% of the library has one in this group of screens.

SMILES	TLR9-MyD88 inh	Beta2AR agonist	A1 inh	TLR4-MyD88 BLA	NTR1 agonist	NOD2-RIPK2 inh	NOD2-RIPK2 conf	BLA counter
CNC(C)C#Cc1ccc2c(=O)c3ccccc3oc2c1 (stereo not given)	i	i	i	nt	i	i	nt	nt
Cc1ccc(/C=N/Nc2ccnc3cc(Cl)ccc23)c(C)c1	i	i	i	i	i	21	30	42
O=c1nc(/C=C/c2ccc(-c3ccc(F)cc3)o2)cc(C(F)(F)F)[nH]1	nt	nt	i	i	i	nt	nt	nt
O=c1oc2cc(O)ccc2cc1-c1ccccc1	i	i	i	nt	i	22.5	28.0	40.4
COc1ccccc1NS(=O)(=O)c1cccc(N=C2N=C(N)c3ccccc32)c1	i	i	i	i	i	i	nt	nt
COc1ccc(NC(=O)CN(C)C(=O)/C=C/c2cn(-c3ccccc3)nc2-c2ccc(C)cc2)cc1	i	i	i	nt	i	i	nt	nt
O=C(C#Cc1cccc([N+](=O)[O-])c1)c1ccccc1	i	88	i	i	i	27	77	17
COc1ccc(/C=C2/Sc3ccc(C(=O)NCCN4CCCCCC4)cc3NC2=O)cc1	i	i	i	nt	i	24	i	i
COc1cc(/C=C/[N+](=O)[O-])ccc1OC(=O)/C=C/c1ccc(F)cc1	i	i	i	nt	i	37.7	56.3	i
Nc1c(C(=O)Nc2ccc(Br)cc2)sc2nc(-c3ccco3)ccc12	36	i	i	i	i	26	67	66
CCOC(=O)c1c(C)[nH]c(C2=NNC(=Nc3ccc(OCC)cc3)SC2)c1C	i	i	i	i	nt	35.3	i	i
O=c1sc(/C=N/Nc2ccccc2)c(Cl)n1Cc1ccccc1	i	i	i	i	i	29.4	i	i
O=C(C[C@H]1C[C@H](C(=O)N2CCOCC2)[C@@]2(CCC3CCCC3)c3[nH]c4cc(-c5ccco5)ccc4c3CCN2C1=O)NCCN1CCOCC1	i	i	nt	nt	i	i	nt	nt
CN=c1scc(C)n1/N=C/c1cc(Br)c(O)c(OC)c1	i	i	i	i	i	i	nt	nt
COc1ccc(C(=O)COc2ccc3ccc(=O)oc3c2)cc1	i	i	i	nt	i	i	nt	nt
CC(C)n1ncc2c(C(=O)Nc3cccc(S(=O)(=O)N(C)C)c3)cc(C3CC3)nc21	i	i	i	nt	i	i	nt	nt
O=[N+]([O-])c1cc(Br)c(Nc2ccccc2)c([N+](=O)[O-])c1	i	46.6	i	nt	i	41.0	58.3	i
NS(=O)(=O)c1ccc(NS(=O)(=O)c2ccc(NC(=O)c3ccc(-c4ccccc4)cc3)cc2)cc1	i	i	i	i	i	24	23	28
Cc1ccc(N/C(C(Cl)=C(Cl)Cl)=C(/Cl)[N+](=O)[O-])c(C)c1	i	i	nt	i	nt	i	nt	nt
Cc1nn(-c2cc(N3CCCC3)ccc2[N+](=O)[O-])c(=O)c2ccccc12	i	i	i	i	i	i	nt	nt
O=C(N/N=C/c1cccs1)c1ccc2ccccc2c1	i	i	i	nt	i	i	nt	nt
CN1C=CC(=O)[C@@H](OC(=O)Nc2ccc(Br)cc2)[C@H]1c1ccccc1Br	i	i	nt	nt	nt	23	i	i
CN(CC1COCCO1)c1nc2nonc2nc1N1CCSCC1 (stereo not given)	i	i	i	i	i	33.7	i	i
COc1ccccc1/C=N/Nc1nc(C)cc(C)n1	i	i	i	nt	i	i	nt	nt
Cc1ccccc1NC(=O)c1sc2nc3c(c(-c4ccco4)c2c1N)CCCC3	i	i	i	i	i	39	51	56
SMILES	TLR9-MyD88 inh	Beta2AR agonist	A1 inh	TLR4-MyD88 BLA	NTR1 agonist	NOD2-RIPK2 inh	NOD2-RIPK2 conf	BLA counter
COc1ccc(CCN2C(=O)C=CC2=O)cc1OC	i	i	nt	nt	nt	43	51	12
CCOC(=O)N1CCN(CC(=O)c2c[nH]c3ccc(F)cc23)CC1	nt	nt	nt	i	nt	nt	nt	nt
COCCN(C(=O)COC(=O)CCc1ccccc1)c1c(N)n(Cc2ccccc2)c(=O)[nH]c1=O	i	i	nt	nt	i	i	nt	nt
Cc1ccc(-c2nnn(CC(=O)Nc3ccccc3N3CCOCC3)n2)cc1	i	i	i	i	i	21.3	i	i
Cc1cccc(NS(=O)(=O)c2ccc(-c3cnc(C4CC4)o3)cc2)c1C	i	i	nt	nt	i	26	i	i
CCC(CC)COC(=O)C(C#N)c1nc2ccccc2nc1N1CCN(CC)CC1 (stereo not given)	i	i	i	i	i	22	21	15
CN(C)CCN1C(=O)NC(C)(c2ccc([N+](=O)[O-])cc2)C1=O (stereo not given)	i	i	i	i	i	i	nt	nt
O=C(CCN1C(=O)/C(=C/c2ccccc2Cl)SC1=S)N1CCCC1	i	i	i	nt	i	i	nt	nt
O=C(N/N=C/c1c(O)n(-c2ccc(Cl)cn2)c(=O)c2ccccc12)C1CC1	i	i	i	i	i	i	nt	nt
O=C(NCc1cccnc1)/C(=C\c1ccc(-c2cccc(Cl)c2)o1)S(=O)(=O)c1ccccc1	i	i	i	i	nt	35.1	47.6	i
CC(=O)c1ccc(NS(=O)(=O)c2ccc(C)cc2)cc1	i	i	i	i	i	i	nt	nt
CC(C)(C)NC(=O)C(c1ccncc1)n1c(=O)c(-c2cc3ccccc3[nH]2)nc2ccccc21 (stereo not given)	nt	nt	nt	nt	nt	49.2	48.2	67.5
Cc1cc2nc3c(=O)n(CCc4ccccc4)c(=O)[nH]c3nc2cc1N	i	i	i	nt	i	i	nt	nt
CS(=O)(=O)c1ccc(Cl)c(NC(=O)c2cccc(N3C(=O)CCC3=O)c2)c1	i	i	i	nt	i	i	nt	nt
COc1cc(/C=N/NC(N)=S)cc(Br)c1OCc1ccccc1F	i	i	i	i	i	i	nt	nt
S=C(c1ccc(-c2ccccc2Cl)o1)N1CCOCC1	i	i	i	i	i	21.7	i	i
CCC(C)COC(=O)C(C#N)c1nc2ccccc2nc1N1CCCCC1 (stereo not given)	i	i	i	i	i	i	nt	nt
CCOc1cc(/C=C2\CN(CC)C/C(=C\c3ccc(O)c(OCC)c3)C2=O)ccc1O	i	i	i	nt	i	i	nt	nt
Cc1ccc(NC(=O)CN(C)C(=O)CSc2nc3ccccc3c(=O)n2Cc2ccco2)cc1	i	i	i	i	i	21.1	i	16.1
O=C1c2cccc3cc([N+](=O)[O-])cc(c23)C(=O)N1CC1CCCO1 (stereo not given)	i	i	i	nt	i	24.2	i	i
COCCN(CCOC)Cc1c(O)ccc2c1O/C(=C\c1ccco1)C2=O	i	i	i	nt	i	23	43	46
CSc1ncc(Cl)c(C(=O)Nc2ccc(C)c(C)c2)n1	i	i	i	nt	i	i	nt	nt
